# From the supplement of paper PMC12636033
# ± gives the standard deviation of the averaged measurements. Whole data set: some 33,000 sequences, median “E-score (rank enrichment, -0.5 to 0.5)” near -0.0068, cut for the highest 2% near 0.24. This is one part of a sample in which the highest values are shown more often than they occur.
# Tested on: muMax20 (Max(13-93) K31hArg/K57hArg, M65Nle)
# Assay: PBM 8-mer E-score (E-score (rank enrichment, -0.5 to 0.5)); higher = stronger preferential binding
# Protocol: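 Protein binding microarray (universal PBM chip covering all 10-mers in fixed probe flanks) with chemically synthesized human Max(13-93) bHLH-LZ analogs (not full-length Max) bearing noncanonical residues (hArg, Tha, Aib, Nle at 65) and aromatic Cys staples. Read-out per 8-mer (and its reverse complement): E-score (rank-based enrichment, -0.5 to 0.5) and Z-score of median probe intensity.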
row,Sequence,PBM 8-mer E-score
1,AACGCCCA,-0.077 ± 0.015
2,CATATAGA,0.145 ± 0.049
3,ACAGGCAT,-0.0411 ± 0.063
4,CCATGTAC,0.0415 ± 0.16
5,ATACGTAA,0.112 ± 0.077
6,AATACGAA,0.136 ± 0.041
7,AATTGCTC,-0.0189 ± 0.0015
8,GCTTATTA,0.1783 ± 0.0012
9,ACGTATCA,0.243 ± 0.11
10,ACCAGGTG,-0.184 ± 0.13
11,ATTGACCG,0.0179 ± 0.099
12,AATATGGA,0.156 ± 0.017
13,GCGCTACA,-0.0407 ± 0.037
14,GGCATGCA,0.106 ± 0.091
15,ATTGCAAA,0.0872 ± 0.083
16,AAAATACA,0.159 ± 0.058
17,CGAAAATA,0.00928 ± 0.085
18,TAAGATAA,0.0507 ± 0.17
19,CCCGAGGA,-0.233 ± 0.074
20,AACATACT,0.0528 ± 0.0084
21,AAACTGGA,0.098 ± 0.12
22,AGTGTGCG,-0.149 ± 0.0092
23,AAAAACCA,0.244 ± 0.0092
24,ATTTAATA,0.245 ± 0.097
25,AGTTCACC,-0.068 ± 0.0075

row,Sequence,PBM 8-mer E-score
1,ATATTAAG,0.163 ± 0.058
2,ACATGTAC,0.286 ± 0.021
3,ATCCAGCC,-0.09 ± 0.07
4,GCGGTTGA,-0.134 ± 0.11
5,CAAAGCTG,0.0952 ± 0.083
6,GATAATCC,-0.0364 ± 0.011
7,AGCCGCCG,-0.192 ± 0.18
8,AGTTATAT,0.244 ± 0.012
9,AGAAGCAA,0.1 ± 0.028
10,ATATCACG,0.294 ± 0.068
11,AAGTTCTC,-0.179 ± 0.0056
12,GCACCCCA,-0.0239 ± 0.0035
13,CTATAAAC,0.144 ± 0.0027
14,GATAAAAA,0.204 ± 0.016
15,TCTCCGAA,-0.233 ± 0.047
16,GTCGAGGA,-0.115 ± 0.0082
17,AATTGTAA,0.196 ± 0.011
18,ATAGGACC,-0.0994 ± 0.04
19,CAAGGTAA,0.0156 ± 0.05
20,CTAAAGAA,0.0925 ± 0.088
21,ATCTGACC,0.00987 ± 0.008
22,AACAATAA,0.247 ± 0.0054
23,GACCACAC,0.0455 ± 0.029
24,AATTGATG,0.264 ± 0.051
25,CTATTAGA,-0.0357 ± 0.074

row,Sequence,PBM 8-mer E-score
1,GTATGGGA,-0.111 ± 0.019
2,CCGAAAGG,-0.0656 ± 0.13
3,CTATATAA,0.165 ± 0.12
4,CATGCATG,0.3719 ± 0.0024
5,GCGAATCA,-0.157 ± 0.067
6,AAAGCTAA,-0.00207 ± 0.033
7,GTTATAGA,0.21 ± 0.089
8,GTAATAAA,0.154 ± 0.041
9,ATGTGTAG,0.239 ± 0.068
10,ATTTCATC,0.17 ± 0.077
11,AGCGTGAC,0.117 ± 0.086
12,AACATAAT,0.31 ± 0.035
13,CATGCTGA,0.2602 ± 0.0021
14,ATTCAGCA,0.076 ± 0.071
15,TAAAAGTA,0.189 ± 0.074
16,CGCCCTGA,-0.0272 ± 0.05
17,ATTTATTC,0.241 ± 0.046
18,ATTAACAC,0.287 ± 0.029
19,ACAGCAGG,-0.0464 ± 0.034
20,ATGTAACA,0.244 ± 0.057
21,CAGCCGAC,-0.22 ± 0.12
22,TCTAATAA,0.236 ± 0.032
23,GCAATAAC,0.138 ± 0.014
24,AAAGAAAG,0.084 ± 0.006
25,CAAACACG,0.292 ± 0.006

row,Sequence,PBM 8-mer E-score
1,AACGGCAA,0.112 ± 0.025
2,AAAGCATA,0.249 ± 0.045
3,CGGGCGAG,-0.112 ± 0.12
4,ATGTAAAT,0.154 ± 0.09
5,GTGTCTAA,0.0915 ± 0.069
6,TTAACTAA,0.184 ± 0.11
7,CTTACTAC,0.197 ± 0.1
8,AAAGCATT,0.1 ± 0.0071
9,CCCGAGCA,0.00085 ± 0.0024
10,CCCATGGC,-0.167 ± 0.041
11,AATTACGC,0.0652 ± 0.043
12,ACACAAAG,0.23 ± 0.078
13,ATGCATGA,0.276 ± 0.055
14,AGGCGGGA,0.0523 ± 0.011
15,TCTTATAA,0.115 ± 0.051
16,TTATATAA,0.274 ± 0.062
17,AATACATT,0.158 ± 0.021
18,AAATCAAT,0.192 ± 0.01
19,ACCAATCT,-0.0171 ± 0.067
20,CATATGTA,0.257 ± 0.061
21,AAGCGAGG,-0.129 ± 0.12
22,CTCAGACA,0.044 ± 0.035
23,AGATAGAG,-0.0243 ± 0.056
24,ACAATATA,0.211 ± 0.037
25,ATATAAAG,0.189 ± 0.0027

row,Sequence,PBM 8-mer E-score
1,AATAGGTG,0.119 ± 0.0048
2,ATGACTGG,-0.0322 ± 0.039
3,AGCACCCG,-0.159 ± 0.024
4,TATGTGCA,0.175 ± 0.068
5,TACATCAA,0.11 ± 0.093
6,GGGGCGAC,-0.0761 ± 0.044
7,CATATGAA,0.0777 ± 0.049
8,AACAATTA,0.259 ± 0.0043
9,GTTAACAA,0.17 ± 0.0025
10,ATTAATAC,0.266 ± 0.021
11,ACGTGTAT,0.386 ± 0.031
12,CAATAAAA,0.197 ± 0.038
13,ATTGCAGA,-0.0371 ± 0.034
14,GAGTCACC,-0.0777 ± 0.02
15,AGGTGACG,-0.141 ± 0.091
16,GCCAAGCC,-0.109 ± 0.012
17,CTTAGTTA,0.0136 ± 0.12
18,CATGCAAC,0.327 ± 0.012
19,ACTTCGGG,0.0794 ± 0.099
20,ATAATCGG,0.137 ± 0.011
21,AGTCCTGA,-0.233 ± 0.16
22,AGGGTTTC,-0.0163 ± 0.01
23,GATCCGAA,-0.13 ± 0.057
24,AATTAAAG,0.108 ± 0.13
25,ACGTGGTC,0.213 ± 0.093

row,Sequence,PBM 8-mer E-score
1,ATGCGCAA,0.0942 ± 0.019
2,AAACTTGA,0.241 ± 0.0031
3,CGGGAAGA,-0.0577 ± 0.15
4,ATAGTAGA,0.253 ± 0.031
5,ATATTTAC,0.196 ± 0.025
6,ACATGTGA,0.313 ± 0.063
7,AAATCAAG,0.141 ± 0.028
8,ACTGAGGA,-0.126 ± 0.025
9,AAAACCTC,0.104 ± 0.039
10,CAGCGGCG,-0.0966 ± 0.073
11,ATACAAAC,0.225 ± 0.037
12,AGCATGCA,0.284 ± 0.11
13,GCATGTCC,0.00639 ± 0.093
14,ACACAAAA,0.208 ± 0.055
15,ACATGCGT,0.243 ± 0.13
16,CTTTTCAA,0.144 ± 0.06
17,ATCTCCGG,-0.11 ± 0.16
18,ATTTTGAA,0.253 ± 0.084
19,AATACACT,0.188 ± 0.042
20,ATTACAGG,0.236 ± 0.066
21,CGCGGGGA,-0.0158 ± 0.054
22,CTTGGAGC,-0.103 ± 0.13
23,TATATACA,0.178 ± 0.03
24,AGCCTCAA,-0.0979 ± 0.089
25,TATGTGAA,0.299 ± 0.074

row,Sequence,PBM 8-mer E-score
1,CATGTCTA,0.0944 ± 0.042
2,CCTTTTCA,0.295 ± 0.091
3,CTGTGATA,-0.0301 ± 0.17
4,GACATGGA,-0.0732 ± 0.1
5,CTGAAAGA,0.0447 ± 0.09
6,TCCACGCA,0.0588 ± 0.069
7,ACTTGATC,-0.00466 ± 0.064
8,AAGTGTCG,0.0406 ± 0.12
9,GGTTAGTA,0.0601 ± 0.091
10,ACACATAT,0.184 ± 0.053
11,GCACTTGA,-0.0604 ± 0.011
12,ATCAGAGG,-0.121 ± 0.076
13,CTTTAGGC,-0.158 ± 0.011
14,CCCAAATA,0.176 ± 0.061
15,GCATTACA,0.142 ± 0.017
16,CTTATAAA,0.191 ± 0.0045
17,TGCTCGAA,0.069 ± 0.0081
18,TCACCGCA,-0.0327 ± 0.14
19,GGAGAGCC,-0.211 ± 0.032
20,AGCTTGGG,-0.0797 ± 0.022
21,CGTATAGA,0.0652 ± 0.077
22,CTCCCAGC,-0.118 ± 0.04
23,TAAAAAAA,0.159 ± 0.11
